# USP17 block – inhibitors of human USP17 deubiquitinase. inhibition, % at 50 µM. purified USP17, Ub-rhodamine cleavage fluorescence, 3 h. 47,000 compounds, 6.5% hits. A8MUK1
# USP10 inh – inhibitors of human USP10 deubiquitinase; Q14694; purified USP10, Ub-rhodamine fluorescence, 60 min; inhibition, % at 20 µM; 47,000 compounds, 1.1% hits
# USP8 inh – inhibitors of human USP8 deubiquitinase; P40818; purified USP8, Ub-rhodamine cleavage fluorescence, 30 min; inhibition, % at 20 µM; 47,000 compounds, 4.2% hits; AID 1645853
# USP7 inh – blocks human USP7 ubiquitin-rhodamine cleavage | Q93009 | purified USP7, Ub-rhodamine cleavage fluorescence | inhibition, % at 20 µM | 47,000 compounds, 0.3% hits
# USP28 block – human USP28 deubiquitinase inhibition; Q96RU2; purified USP28, Ub-rhodamine cleavage fluorescence, 30 min; inhibition, % at 25 µM; 47,000 compounds, 3% hits
# USP30 block – inhibitors of human USP30 deubiquitinase; purified USP30, Ub-rhodamine cleavage fluorescence; inhibition, % at 25 µM; 47,000 compounds, 5.3% hits
# Target sequence (Q70CQ3 whole entry, looked up): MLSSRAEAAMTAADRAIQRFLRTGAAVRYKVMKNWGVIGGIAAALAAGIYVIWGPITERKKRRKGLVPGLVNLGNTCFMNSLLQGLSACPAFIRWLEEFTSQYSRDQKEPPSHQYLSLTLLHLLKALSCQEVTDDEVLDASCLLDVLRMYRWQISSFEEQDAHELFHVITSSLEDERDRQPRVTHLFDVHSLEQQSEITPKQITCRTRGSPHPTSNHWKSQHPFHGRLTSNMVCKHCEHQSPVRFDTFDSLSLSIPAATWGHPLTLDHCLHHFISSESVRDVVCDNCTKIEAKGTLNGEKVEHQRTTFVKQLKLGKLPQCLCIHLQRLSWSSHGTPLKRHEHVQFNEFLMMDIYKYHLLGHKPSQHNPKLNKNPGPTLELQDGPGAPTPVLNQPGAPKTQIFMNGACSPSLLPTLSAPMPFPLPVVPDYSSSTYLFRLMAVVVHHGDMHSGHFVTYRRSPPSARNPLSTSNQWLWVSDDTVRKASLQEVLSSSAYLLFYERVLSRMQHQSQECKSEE
# The depositor's hits bear a star; i = inactive; / = no result given. An excerpt weighted towards active compounds, which were near 13% of everything screened. Rule as the data show it: active = inhibition above about 30%; inactive = the rest.
SMILES,USP17 block,USP10 inh,USP8 inh,USP7 inh,USP28 block,USP30 block
CCCc1cc(C2CCCN2C(=O)c2cc(-c3ccccc3)no2)no1 (centres undefined),20,3,6,1,9,32*
CCN1CCN(CCCN2C(=O)C3C(C(=O)Nc4ccc(C(C)C)cc4)C4C=CC3(O4)C2C(=O)NC2CCCCC2)CC1 (centres undefined),9,-3,11,-4,2,15
CC(C)c1cc(NCc2cccnc2)n2nc(-c3cccnc3)nc2n1,0,2,5,0,/,/
CC(C)Cn1cc(C(=O)N2CCCC2)c2ccccc2c1=O,2,0,1,3,3,5
CC(CN1CCN(c2ccccc2)C(=O)C1=O)C(=O)NCc1cc(F)ccc1F (centres undefined),9,8,0,7,7,19
Cc1cccc(NC(=O)CSc2cn(Cc3ccccc3Cl)c3ccccc23)c1,-2,9,-12,7,1,5
Cc1nc(N2CCOCC2)ncc1-c1cc(=O)[nH]c(NCCc2ccccc2)n1,17,3,-8,5,2,34*
Cc1ccc(C(=O)Nc2ccc3nccnc3c2)cc1,6,0,-1,2,59*,29
O=C(COc1cccc(-n2cnnn2)c1)Nc1cccc(F)c1,-6,-1,-23,2,-4,-3
COc1cccc(NC(=O)CCC(=O)N2CCSc3ccccc32)c1,-5,5,3,3,35*,-11
O=C1CC(c2noc(CCc3ccccc3)n2)CN1Cc1ccccc1 (centres undefined),1,-8,2,-12,2,5
O=C(c1cccc([N+](=O)[O-])c1)N(c1ccccn1)c1ccccn1,-13,-1,-102,-1,-13,-185
COc1ccc(CC(=O)Nc2ccc3nc(N4CCOCC4)cc(C)c3c2)cc1,53*,-1,21,7,22,38*
Cc1ccc(Cn2c(=O)c3ccccc3n3c(CCC(=O)NCCN4CCCC4)nnc23)cc1,-4,-1,-12,-89,0,5
COCCN1CCS(=O)(=O)c2c(Cl)c(F)nc(Oc3ccccc3F)c21,49*,0,53*,-150,5,-4
O=C(Nc1oc2ccccc2c(=O)c1-c1ccc2c(c1)OCO2)C1CCCCC1,83*,4,15,2,5,26
COCCC(=O)N1CC2(CCN(Cc3ccc(-c4ccccc4)cc3)CC2)C1,-6,-3,-1,2,1,21
O=C1Oc2nc3ccccc3cc2CN1Cc1ccco1,52*,8,3,5,16,17
Cc1cc(C)cc(C(=O)N2CCN(S(=O)(=O)c3c(C)nn(C)c3C)CC2)c1,-4,1,-9,0,-8,7
COc1ccc(CC(=O)NCc2cc(-c3ccc(F)cc3)on2)cc1,19,13,7,-1,5,17
CCN(CC)C(=O)CN1CCC(Nc2nc3c(c(=O)[nH]2)CCCC3)CC1,-14,-3,-83,1,-9,-27
Cc1cccc(C(=O)Nc2c(C)nc3ccccn3c2=O)c1,14,-2,17,0,6,15
CCN1[C@H]2CCN(C(=O)c3ccno3)CC[C@@H]2Oc2ccccc2S1(=O)=O,3,3,6,7,/,/
CSc1cccc(NC(=O)CCCC2=NS(=O)(=O)c3ccccc3N2)c1,-23,0,-77,0,-8,-1
O=C(c1ccccn1)N1CCC2(CC1)Nc1cccnc1NC2=NCc1ccccc1,-86,-13,-241,-12,-71,-272
SMILES,USP17 block,USP10 inh,USP8 inh,USP7 inh,USP28 block,USP30 block
COc1ccc(-c2cc(-c3nnc4n3CCCCC4)n(-c3ccccc3)n2)cc1,15,3,16,-6,60*,28
Cc1cc(C)n2nc(C(=O)NCc3ccc(Cl)cc3)nc2n1,2,3,8,-4,-7,18
Cc1nc(SCC(=O)Nc2cc(Cl)ccc2C)c2oc3ccccc3c2n1,26,3,32*,12,20,53*
CC(C)(C)c1nn(-c2ccc(Cl)cc2)c2[nH]c(=O)c(CNCCc3ccccc3)cc12,-6,-2,-5,0,-19,-6
CCc1ccc(NC(=O)Cn2cnc(S(=O)(=O)N3CCCC3)c2)cc1,21,1,9,3,7,14
O=C(Nc1cnc(N2CCOCC2)nc1)c1ccc(Cl)cc1,14,-4,19,-3,25,-2
O=C(Nc1ccc2c(c1)CCC2)c1cc2ccccc2s1,8,10,-3,7,33*,28
Cc1ccc(S(=O)(=O)NCC(=O)OC(C(=O)Nc2cc(C)ccc2C)c2ccccc2)cc1 (centres undefined),51*,7,-2,-8,9,47*
Cc1ccc(C(=O)c2cn(CC(=O)Nc3ccc4c(c3)OCO4)c3ccccc3c2=O)cc1,85*,57*,90*,33*,13,79*
CCc1ccc(-c2nc(SC(C)C(=O)NC3CCCc4ccccc43)n[nH]2)cc1 (centres undefined),48*,17,11,10,12,40*
O=C(COc1ccccc1)Nc1cc(-c2ccc(F)c(F)c2)no1,81*,19,11,15,/,/
Cc1ncc2c(=O)n(CCOc3ccc(F)cc3)c(=O)n(C)c2n1,-90,-6,-31,-19,-97,-321
CCCCN1CC(C(=O)Nc2ccc(C(=O)Nc3ccc(F)c(Cl)c3)cc2)CC1=O (centres undefined),52*,1,4,7,16,27
CCOc1ccc2c(c1)c(=O)c(C(=O)c1ccc(C)cc1)cn2CC(=O)Nc1ccc(C)cc1,8,62*,95*,60*,12,10
CN1CCc2c(sc3nc(SCC(=O)Nc4nccs4)nc(N)c23)C1,38*,-5,-27,-9,/,/
CSCC[C@H](NC(=O)c1sc2ccccc2c1Cl)c1nnc2ccccn12,5,1,-4,-15,1,3
Nc1c(C(=O)c2ccco2)sc2c1c(=O)[nH]c(=O)n2Cc1ccc2c(c1)OCO2,4,-7,54*,-4,-58,-441
COCCCn1c(SCCc2ccccc2)nc2cc(OC)c(OC)cc2c1=N,43*,9,3,14,-7,3
COc1ccccc1Nc1ncc(C(=O)N(C)Cc2ccccc2)c2ccccc12,23,-6,69*,-26,-18,-121
COCc1cc(C)nc2sc3c(c12)NC(c1ccc(NC(C)=O)cc1)N(Cc1ccccc1)C3=O (centres undefined),53*,-5,19,0,6,72*
